In PubChem BioAssay (NCI):
“And” between values parts separate entries of the source, which are not always exact repeats. Equal values may be shown once. About 83,000 compounds went through this panel and 20% of them were active in at least one assay; those are over-represented in the sample as a whole.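 Percent growth is the endpoint: 0 to 100 indicates growth inhibition (40 means 60% inhibition), 0 means no net growth, and negative values indicate cell death.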 The source made the active and inactive calls. Rule for the calls: active = growth percent below 10; inactive = the rest. Where a SMILES comes first, the peptide text is derived from it.

Legend:
Test in all cases: NCI-60 one-dose screen, 48 h (100 = growth as untreated, 0 = no growth, -100 = all killed)
SK-MEL-2 melanoma = details: 10 µM unless noted
EKVX NSCLC = details: 10 µM
SN12C renal = details: 10 µM unless noted
UO-31 renal = details: 10 µM unless noted
TK-10 renal = details: 10 µM unless noted
ACHN renal = details: 10 µM unless noted
CAKI-1 renal = details: 10 µM unless noted
A498 renal = details: 10 µM unless noted
CCRF-CEM leukemia = details: 10 µM
MOLT-4 leukemia = details: 10 µM unless noted

SMILES	growth (SK-MEL-2 melanoma)	growth (EKVX NSCLC)	growth (SN12C renal)	growth (UO-31 renal)	growth (TK-10 renal)	growth (ACHN renal)	growth (CAKI-1 renal)	growth (A498 renal)	growth (CCRF-CEM leukemia)	growth (MOLT-4 leukemia)
NC(Cc1ccccc1)C(=O)NC(Cc1ccccc1)C(=O)O (stereo not drawn) (H-Phe-Phe-OH; configuration not given here)	99.1% (inactive) and 104% (inactive)	98% (inactive)	103% (inactive) and 101% (inactive)	88.5% (inactive) and 86.9% (inactive)	105% (inactive)	103% (inactive)	106% (inactive) and 97.1% (inactive)	93.2% (inactive) and 102% (inactive)	118% (inactive) and 98.4% (inactive)	100% (inactive) and 101% (inactive)
CC(C)C(C)(C)c1ccc(O)cc1	104% (inactive)	107% (inactive)	102% (inactive)	98.1% (inactive)	107% (inactive)	112% (inactive)	96.4% (inactive)	102% (inactive)	105% (inactive)	106% (inactive)
Cc1cc2ccccc2cn1	107% (inactive)	93% (inactive)	94% (inactive) and 104% (inactive)	83.2% (inactive) and 82.6% (inactive)	103% (inactive) and 93.4% (inactive)	107% (inactive) and 102% (inactive)	100% (inactive) and 67.8% (inactive)	100% (inactive) and 197% (inactive)	102% (inactive) and 120% (inactive)	112% (inactive) and 88.7% (inactive)
NC(Cc1c[nH]c2ccccc12)C(=O)O (stereo not drawn)	110% (inactive)	93.1% (inactive) and 101% (inactive)	101% (inactive)	91.9% (inactive) and 72.6% (inactive)	103% (inactive) and 98.8% (inactive)	99.8% (inactive) and 100% (inactive)	85% (inactive)	109% (inactive) and 106% (inactive)	105% (inactive) and 102% (inactive)	3.12% (active) and 100% (inactive)
CCN(CCNS(C)(=O)=O)c1ccc(N)c(C)c1	21.6% (inactive)	88.9% (inactive)	88.1% (inactive) and 93.5% (inactive)	42.2% (inactive)	55.8% (inactive) and 17.7% (inactive)	27.9% (inactive) and 76.2% (inactive)	39.4% (inactive) and 73.2% (inactive)	104% (inactive) and 94.2% (inactive)	35.7% (inactive)	66.3% (inactive) and 96.3% (inactive)
Nc1cc(N)c(N)cc1N	-62.5% (active)	57.5% (inactive)	-69.7% (active)	-0.0578% (active)	101% (inactive)	8.63% (active)	82.5% (inactive)	99.8% (inactive)	89.6% (inactive)	83.2% (inactive)
Oc1ccc(Cc2ccccc2Cl)c(O)c1	97.8% (inactive)	96.3% (inactive)	91.2% (inactive)	61.1% (inactive)	103% (inactive)	92% (inactive)	91% (inactive)	75.3% (inactive)	94.1% (inactive)	88.7% (inactive)
O=C(/C=C/c1ccccc1)c1ccccc1	101% (inactive)	93.4% (inactive)	100% (inactive)	79.3% (inactive)	114% (inactive)	107% (inactive)	99.2% (inactive)	94.2% (inactive)		
OCC1OC(O)C(O)C(O)C1O (stereo not drawn)	115% (inactive)	114% (inactive)	103% (inactive)	97.4% (inactive)	100% (inactive)	99.9% (inactive)	89% (inactive)	105% (inactive)	92.3% (inactive)	96.6% (inactive)
COc1cc(C(O)C2C(=O)OCC2C2(c3ccc4c(c3)OCO4)SCCCS2)cc(OC)c1OC (stereo not drawn)	95.6% (inactive)	88.7% (inactive)	101% (inactive)	93.2% (inactive)	98.2% (inactive)	103% (inactive)	93.8% (inactive)	84.4% (inactive)	98.2% (inactive)	94% (inactive)
C/C(=C\c1ccccc1)c1ccccn1	128% (inactive)	98.7% (inactive)	95.8% (inactive)	98.9% (inactive)	162% (inactive)	105% (inactive)	102% (inactive)	111% (inactive)	94.5% (inactive)	73.3% (inactive)
O=C(O)/C=C\C(=O)Nc1cccc2ccccc12	88.2% (inactive) and 130% (inactive)	65.1% (inactive) and 112% (inactive)	97.6% (inactive) and 92.3% (inactive)	59.7% (inactive) and 72% (inactive)	107% (inactive) and 121% (inactive)	90.5% (inactive) and 99.2% (inactive)	89.4% (inactive) and 98.7% (inactive)	96.3% (inactive) and 115% (inactive)	50.7% (inactive) and 101% (inactive)	77.2% (inactive) and 84.1% (inactive)
O=C1CSC2=NCCN12	89% (inactive)	99% (inactive) and 64.7% (inactive)	106% (inactive) and 93.2% (inactive)	84.6% (inactive) and 90.1% (inactive)	101% (inactive) and 106% (inactive)	98.1% (inactive) and 103% (inactive)	95.6% (inactive)	92.8% (inactive) and 99.7% (inactive)	102% (inactive) and 88.1% (inactive)	106% (inactive) and 67.1% (inactive)
COc1ccc(C(=O)CC(c2ccccc2)C(C#N)c2ccccc2)cc1 (stereo not drawn)	71.6% (inactive)	84.9% (inactive)	86.8% (inactive)	69.2% (inactive)	88% (inactive)	88.8% (inactive)	74.2% (inactive)	86.5% (inactive)	84.1% (inactive)	76.4% (inactive)
CN(C)CC1CCCCCC(CN(C)C)C1=O (stereo not drawn)	106% (inactive)	111% (inactive)	94.9% (inactive)	10.5% (inactive)	-22.3% (active)	-49.8% (active)	-48.5% (active)	117% (inactive)	-23.7% (active)	20.7% (inactive)
CC(C)NCC(O)c1ccc(O)c(O)c1 (stereo not drawn)	110% (inactive) and 240% (inactive)	104% (inactive) and 85% (inactive) and 91.2% (inactive)	76.5% (inactive) and 91.4% (inactive) and 92.8% (inactive)	82.6% (inactive) and 106% (inactive) and 76.1% (inactive)	92.5% (inactive) and 87.4% (inactive)	89.6% (inactive) and 104% (inactive)	93.6% (inactive) and 83.6% (inactive)	95.8% (inactive) and 119% (inactive) and 78.3% (inactive)	90.8% (inactive) and 100% (inactive) and 103% (inactive)	98.5% (inactive) and 95.2% (inactive) and 98.8% (inactive)
CCCCCCCCCCCCCCCCC(C(=O)O)C(O)(CC(=O)O)C(=O)O (stereo not drawn)	95.4% (inactive) and -42.9% (active)	38.2% (inactive)	110% (inactive) and 17.4% (inactive)	98.7% (inactive) and 59.3% (inactive)	94.1% (inactive) and 34% (inactive)	96.8% (inactive) and 28.4% (inactive)	103% (inactive) and 74.9% (inactive)	113% (inactive)	2.43% (active)	90.3% (inactive) and 1.35% (active)
CC(=O)Nc1ccc(S(N)(=O)=O)cc1	109% (inactive) and 110% (inactive)	102% (inactive)	97.5% (inactive) and 102% (inactive)	95.8% (inactive) and 84.3% (inactive)	101% (inactive)	103% (inactive) and 93.3% (inactive)	108% (inactive) and 93.2% (inactive)	85.8% (inactive) and 101% (inactive)	93.2% (inactive) and 100% (inactive)	103% (inactive) and 98.8% (inactive)
CCCCOC(=O)/C=C\C(=O)NC(N)=O	111% (inactive)	95% (inactive)	87.2% (inactive)	31% (inactive)	119% (inactive)	61.3% (inactive)	-58% (active)	106% (inactive)	75.2% (inactive)	65.4% (inactive)
O=C1C=C(Nc2ccccc2)c2ccccc2C1=O	101% (inactive)	99.8% (inactive)	20.9% (inactive) and 93.6% (inactive)	65.1% (inactive) and 79.9% (inactive)	149% (inactive) and 136% (inactive)	30.1% (inactive) and 92.8% (inactive)	55.9% (inactive) and 98.1% (inactive)	87% (inactive) and 113% (inactive)	65.8% (inactive) and 94.4% (inactive)	72.7% (inactive) and 87% (inactive)
